In the supplement of paper PMC11417369:
Whole data set: some 25,000 sequences, median “ln(normalized median fluorescence intensity)” near 6.7, cut for the highest 2% near 10. The entries come from a sample that favours the highest values as a whole.

System: PfHDP1 homeodomain (GST-tagged)
Assay: gcPBM binding intensity (ln(normalized median fluorescence intensity)); higher = stronger DNA binding
Summary of the method: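 GST-tagged P. falciparum DNA-binding domains, expressed in E. coli (about 25 μg on average), were applied for 1 h to an Agilent 4 × 180k array of primer-extended double-stranded 36-bp intergenic genomic probes plus negative controls. The binding buffer was 1× PBS with 1% milk, 0.2 mg/ml BSA, 0.5% salmon testes DNA and 0.03% Triton X-100. Bound protein was detected with Alexa488 anti-GST antibody and scanned at 488 nm. Binding intensity is the highest Masliner-normalised natural-log median intensity across replicate spots of either probe orientation.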

Point of comparison: “GTATATAATATTAGTGCACACACAAAAATGTACTAA [CACACA_site8112]”, “gcPBM binding intensity (ln)” value 10.3. Against it:
- GATTAATTTAAAAAATGTACATTTTATTGTATAACC [XGTACX_site5539] — lower, 6.55
- AACTGAGAAACCGAAGTGCAATATGTATATATACAT — lower, 9.08
- GAAAATAGAAAAAGCACACATATATTTTGGAATGTA [CACACA_site551] — lower, 6.5
- ATATATATAACAAAAGTGCATTAAGGGGATGCTATA — lower, 8.66
- CGTATTATTTTATAAACACACAAGGGGGCATGTATA [CACACA_site6489] — lower, 7.82
- TTTTTTTTTTTTTTGGTGCGATCTTTTAAATGATCC — lower, 6.48
- TAATTTCCTTAAGAATGTACTTACATTTTATTATTT [XGTACX_site5998] — lower, 6.02
- CCTATAAAACCATATACACACATATAAATAAAAAAA [CACACA_site7809] — lower, 6.58
- TACAAATATATAAAATGTACATATATATACATATTA [XGTACX_site3029] — lower, 6.13
- AAATAATATGTAATCAAATTCACCAAACGAAAAAAA [TGCATGCA_negctrl_site33] — lower, 6.59
- ATATAATATTAGTGCACACACAAAAATGTACTAAAC [CACACA_site632] — higher, 10.4
- TATATATATATAACAACACACACAGATCATAAAACT [CACACA_site8670] — lower, 8.9
- TCAACAAATAAACTTTGTACATATATACAAAATATA [XGTACX_site4447] — lower, 6.27
- GAATAAAAAATATATGTGCACATATAAACTTAAAAT [GTGCAC_site9554] — higher, 10.7
- TGTATATGGTTTGTGCAAAAATTTATTAATGTGTAA [TGCATGCA_negctrl_site374] — lower, 10.1
- ATATATATTAATTTTGTGCACAAATGGAAATGTTTG [GTGCAC_site9971] — higher, 10.9
- TCATAACAACTTTGTGTGCACATAAAACATGTATAT — higher, 11
- AACTTAAAAAATAAATGTACATAAATATAAACATAT [XGTACX_site2987] — lower, 6.59
- TATATATATATGTGCACACATAATAAAAAAAAAAAT [CACACA_site3831] — lower, 9.99
- CTATAATATTAGTGCACACACAAAAATGTACTAAAC [CACACA_site6442] — higher, 10.6
- TTATATGTTTTGTGTACACAATTTATTAAATTAATA [CACACA_site5645] — lower, 8.03
- AAAAAAAAAAAAAAGAGTACACAGACGTTCAAAGGT [XGTACX_site7566] — lower, 6.85
- CGCGAACATACATACACACACATATTTATATAGGTA [CACACA_site6241] — lower, 6.69
- ATAATTAGTTCAATTTTTTTTTTTTTTTTTTTTTTT [CACACA_negctrl_site1371] — lower, 6.91
- ATAAATTTATATACTTGTACATATATATATTACATA [XGTACX_site6697] — lower, 6.7
- TGCTGTATATTTTTCTGTACACATTTATATATTCCA [XGTACX_site6244] — lower, 6.65
- CATATAGTATAAATTTGTACATAAATATATATATAT [XGTACX_site7477] — lower, 8.91
- TATAATATATTTTAATGTACGTACATCCCGATTAAT [XGTACX_site7651] — lower, 6.63
- AACCATAAATAATTATGTACTAAAAAAAATATATAT [XGTACX_site3415] — lower, 6.7
- AATAAATAAAAAATTACACACATATTTATAAATATA [CACACA_site7584] — lower, 6.4
- AATATTTTAAATATTGCATGCAATGAAAAATGTAAA [TGCATGCA_site139] — lower, 7.73
- TTATTGTAAATATATGCATGTGCAAAATGAAAAAAA [TGCATGCA_site399] — higher, 10.5
- TAATAAAATATGTACGTGCACATAATTATACTAAAA — higher, 10.5
- ACTAAAAAATATATATGTACATAATAATATATTATT [XGTACX_site1260] — lower, 6.66
- AAATTAATATTATGTGCATGCACAAAGAGGAACGAC [TGCATGCA_site754] — higher, 11.8
- TATAAAATAAATTGTGCACACATATTTATAAATATG [CACACA_site2330] — higher, 10.5
- ATAATTATAAAATAAACACACATATATATTTATATG [CACACA_site440] — lower, 6.29
- TATTAATTATAAGATGCATGTGCAAAAATATGTTCC [TGCATGCA_site51] — lower, 10.2
- CAAAAAAATGTGAAGGCATGCAAATATGTAAAATAA [TGCATGCA_site921] — lower, 7.26
- ATAATTATTAAGAGAACATGCAAAATATATATGTTT [TGCATGCA_site503] — lower, 6.68
- AAAAATAAAAAAATAAAAAATAAAAAAATAAAAAAT [CACACA_negctrl_site1425] — lower, 6.64
- TTAATAATAAAAAGGAGTACACTAATATACTATAAA [XGTACX_site2346] — lower, 6.35
- TAAATTTTAATAAATACACACAAATTTTAATTCTAT [CACACA_site6039] — lower, 6.27
- TACATATAAACAATAACACACACCTAGGTACATGGA [CACACA_site8178] — lower, 6.49
- TGTATTCTCTTAGTAGTGCATTTGAAGATTATATAA — lower, 8.81
- TAAATAGATGTTTTATGTACGTATAAATAAAAAAAA [XGTACX_site3412] — lower, 6.29
- TTTATTTATTTAATTACACACGAACATATAACCATT [CACACA_site7952] — lower, 6.8
- ATTTTTTAAAAAGTAACACACACTCTTATATATAAT [CACACA_site9206] — lower, 6.64
- ATATACATATCATGTAGTACAATTTTTTTACTTTTT [XGTACX_site7988] — lower, 6.14
- CAAGCTATGTATTCTACACACACATACACCCATATA [CACACA_site9133] — lower, 7.22
- ATTATTAATAATTGTGTGCACAAATATTTATATGCT — higher, 10.6
